From PubChem
Shown are actives, neighbours in structure and some others; about 19% of the full set was active somewhere.
TDP1 cell CPT: qHTS for Inhibitors of human tyrosyl-DNA phosphodiesterase 1 (TDP1): qHTS in cells in presence of CPT; chicken DT40 Tdp1-/-;hTDP1 cells + 20 nM CPT, ATP luminescence, 48 h; Potency, µM (series often up to 46.2 µM), actives largely listed as inhibitors; actives 12% (n = 420,000); AID 686979, 2013; note: nearly all actives have a fitted effect of over 55% in size
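Chicken DT40 Tdp1-/- cells stably complemented with human TDP1 were seeded at 400 cells/well in medium containing 20 nM camptothecin, exposed to pin-transferred compounds, and grown at 37 °C for at least 48 hr. Viability was read as ATP luminescence.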
HT1080NT lethal: qHTS for induction of synthetic lethality in tumor cells producing 2HG: qHTS for the HT-1080-NT fibrosarcoma cell line; AID 686970, 2013; Potency, µM (highest dose often 46.1 µM), usual class: cytotoxic; HT-1080-NT fibrosarcoma viability, CellTiter-Glo ATP luminescence, 48 h; actives 1.6% (n = 360,000);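 note: NT is the 2HG producing partner of a matched IDH1 knockdown line; nearly all actives have a fitted effect of over 55% in size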
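HT-1080-NT; 750 cells/well; 5% FBS RPMI; 48 h compound, 37 degrees C; CellTiter-Glo luminescence; curve fitting and curve-class assignment.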
DT40 TDP1 no CPT: qHTS for Inhibitors of human tyrosyl-DNA phosphodiesterase 1 (TDP1): qHTS in cells in absence of CPT. DT40 Tdp1-/- hTDP1 cells, no CPT, ATP luminescence, 48 h. Potency, µM (top dose mostly 46.2 µM), hits mostly inhibitors. actives 15% (n = 420,000); note: nearly all actives have a fitted effect of over 55% in size
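Seeded 400 DT40-hTDP1 cells/well (vehicle DMSO, no 20 nM CPT); pinned compounds; ≥48 hr at 37 °C; CellTiter-Glo luminescence as viability measure.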
HT1080 IDH1KD tx: qHTS for induction of synthetic lethality in tumor cells producing 2HG: qHTS for the HT-1080-IDH1KD cell line. HT-1080 IDH1 knockdown viability, ATP luminescence, 48 h. Potency, µM (top dose mostly 46.1 µM), usual class: cytotoxic. actives 2% (n = 360,000)
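Cytotoxicity counter-line: IDH1KD HT-1080, 48 h, CellTiter-Glo. Curves classed by r2, magnitude and activity.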
IL-1B inflam inh: qHTS for Inhibitors of Inflammasome Signaling: IL-1-beta AlphaLISA Primary Screen | AID 743279, 2014 | activity change, % at 57.5 µM | THP-1 LPS/ATP IL-1B secretion, AlphaLISA, 16 h; hits give low values | actives 4.7% (n = 360,000); in the data active = activity change below about -50%; inconclusive = mostly about -30% to -49%
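THP-1 cells pretreated 1 hr with compounds (up to 57.5 uM final), then stimulated with LPS (250 ng/mL final) plus ATP (1.25 mM final); secreted IL-1B measured by AlphaLISA after 16 hr, decreased signal indicating inhibition.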
A number is an active result; – = inactive; ? = inconclusive; · = not tested or not shown; [ ] = remark or other dose. Unless noted, calls come from the whole dose curve; as a rule, active = well fitted curve in the direction sought with a large enough effect; inconclusive = small, poorly fitted or top-dose-only effect, or another doubt; inactive = no such curve, though single readings can be large; an effect the other way counts as inactive or inconclusive.

SMILES	TDP1 cell CPT	HT1080NT lethal	DT40 TDP1 no CPT	HT1080 IDH1KD tx	IL-1B inflam inh
CC(C)CC1C(=O)N(Cc2cn(Cc3ccco3)nn2)CCS(=O)(=O)N1Cc1ccc(-c2ccc(F)nc2)cc1 (centres undefined)	?	–	23µM	–	?
O=C(Cc1ccc(F)cc1)Nc1nc(-c2ccc(F)c(F)c2)cs1	8.2µM	–	?	–	?
CC(C#N)Sc1ccc(S(=O)(=O)N2CCCC2)cn1 (centres undefined)	–	–	–	–	–
O=C(N/N=C/c1cc([N+](=O)[O-])ccc1O)C12CC3CC(CC(C3)C1)C2	?	–	23µM	–	–
O=S(=O)(NC1CCSc2ccccc21)c1ccc(Cl)nc1 (centres undefined)	?	–	?	–	–
COc1cccc(OC)c1OCCCN1CCC(Cc2ccccc2)CC1	?	–	?	?	-65.3
Cc1ccc(CN2C(=O)c3ccccc3Sc3ccc(C(=O)NC4CCCCC4)cc32)cc1	–	·	–	·	·
O=S(=O)(NCc1ccccc1Cl)c1cccs1	–	–	–	–	–
CC(=O)Nc1ccc(NC(=O)C(OC(=O)c2ccccc2)C(OC(=O)c2ccccc2)C(=O)O)cc1 (centres undefined)	–	–	–	–	–
CCCNc1nc(-c2ccccc2)c(C(=O)OCC)cc1C#N	2.91µM	?	2.91µM	?	–
CCC(Oc1ccccc1OC)C(=O)Nc1ccc2c(c1)OCCO2 (centres undefined)	–	–	–	–	–
c1ccc(COc2cccc(-c3cc4nc(NCCCn5ccnc5)ccn4n3)c2)cc1	?	16.4µM	14.6µM	23.1µM	–
O=C(COCC(=O)NCc1ccccc1)NCc1ccccc1	–	–	–	–	–
CCCCCCCCCCCCCCCCOCCOCCOCCOCCOCCOCCOCCOCCOCCOCCOCCOCCOCCOCCOCCOCCOCCOCCOCCOCCO	23.7µM	·	7.5µM	·	·
COc1ccc(CC(=O)Nc2ccc(-c3noc(-c4cc(OC)c(OC)c(OC)c4)n3)cc2)cc1	?	?	?	?	–
CCOC(=O)N1CCN(C(=O)COC(=O)c2cc(C)ccc2C)CC1	–	–	–	–	–
Cc1csc2ncnc(N3CCN(S(=O)(=O)c4cccc(C(F)(F)F)c4)CC3)c12	9.2µM	–	3.7µM	–	–
O=C(NC1CCCCC1)C(c1ccc(F)cc1)N(CCc1ccccc1)C(=O)CN1C(=O)c2ccccc2S1(=O)=O (centres undefined)	3.66µM	?	5.8µM	?	–
O=C(CSc1nnc(-c2ccc(Cl)cc2Cl)n1C1CCCCC1)N1CCCC1	23µM	–	21µM	–[9.24 µM]	–
Cc1ccccc1C(=O)NC(C(=O)Nc1nc2c(s1)CCCC2)C(C)C (centres undefined)	26µM	–	26µM	–	–
O=C(NCc1ccccc1)C(=O)NCC(c1ccco1)S(=O)(=O)c1ccccc1 (centres undefined)	–	·	–	·	·
COCc1cc(N2CCCCC2)nc(-c2ccccc2)n1	10µM	–	18µM	?	–
Cc1ccc2nc(C3CCCCC3)c(Cc3cccc(F)c3)n2c1	?	?	?	?	–
Cc1cc(=O)oc2cc3oc(=O)cc(C)c3cc12	–	–	–	–	–
CC1=C(C(=O)OCc2ccc3c(c2)OCO3)C(c2ccc(Cl)cc2)NC(=O)N1 (centres undefined)	2.3µM	2.5µM	2.9µM	2.2µM	–
SMILES	TDP1 cell CPT	HT1080NT lethal	DT40 TDP1 no CPT	HT1080 IDH1KD tx	IL-1B inflam inh
Cn1c(N)c(C(=O)COC(=O)c2ccc([N+](=O)[O-])o2)c(=O)n(C)c1=O	18.4µM	?	?	–	–
Cc1ccc(Nc2nc3ccccc3s2)c(C)c1	?	–	?	–	-62
COC(=O)c1[nH]c2c(c1C)C(=O)CC(c1ccc(OC)cc1)C2 (centres undefined)	–	–	?	–	–
COC(=O)[C@]1(Cc2ccccc2)N[C@H](CN(C)S(=O)(=O)c2ccc(-c3ccccc3)cc2)[C@@H]2C(=O)N(C)C(=O)[C@@H]21	26µM	–	21µM	–	–
O=C(Nc1ccc(CN2CCOCC2)cc1)c1ccc(-c2cc(Cl)ccc2Cl)o1	?	?	23.1µM	?	-64.1
Cc1ccc2cc3cc(C(=O)N(CC(=O)NC4CCCC4)c4cccc(C)c4C)sc3nc2c1	23µM	–	18µM	–	–
COc1ccc(CCNC(=O)CCC(=O)n2ncc3ccc(Cl)cc32)cc1OC	–	–	–	–	–
CC(=O)N1CCc2cc(CNC(=O)Nc3cc(Cl)ccc3C)ccc21	–	·	–	·	·
CSc1nc(N(C)NC(=O)c2ccc(Cl)cc2)c2ccccc2n1	0.26µM	0.73µM	0.33µM	?	–
Cc1cccc(-c2nc(SCC(=O)NCc3ccco3)c3c(=O)n(C)c(=O)n(C)c3n2)c1	–	·	–	·	·
COc1ccc(OCC(=O)OCc2cc(=O)n3nc(C4CCCCC4)sc3n2)cc1	–	·	–	·	·
Nc1nnc(-c2ccc([N+](=O)[O-])o2)s1	18µM	23µM	9.2µM	–	–
Fc1ccccc1CNCCCSc1nnnn1-c1ccccc1	16µM	·	?	·	·
CC1Cc2ccccc2N1C(=O)Cn1cc([N+](=O)[O-])cn1 (centres undefined)	–	–	–	–	–
C=C1C(=O)C2=CC1CCC(=O)C1(C)CCC(OC(C)=O)C(C)(C)C1CC2O (centres undefined)	2.1µM	–	2.1µM	5.8µM	-107
COc1ccc(OC)c(S(=O)(=O)N2c3cc(F)ccc3CCC2C)c1 (centres undefined)	7.3µM	–	?	–	–
CC(C)C[C@@H](CNC(=O)OC(C)(C)C)NC(=O)c1nc[nH]c1C(=O)N[C@@H](CC(C)C)C(=O)CNC[C@H](CC(C)C)NC(=O)c1nc[nH]c1C(=O)N[C@@H](Cc1c[nH]c2ccccc12)C(=O)OC(C)(C)C	?	?	18.4µM	–	–
O=C(Nc1ccc([N+](=O)[O-])c(NC(=O)C2CCCO2)c1)C1CCCO1 (centres undefined)	–	–	–	–	–
COC(=O)c1ccc2c(=O)n(CCCCCC(=O)NCCc3ccc(Cl)cc3)c(=O)[nH]c2c1	–	·	?	·	·
Cc1ccnc(NC(=O)COc2ccc(Cl)cc2)n1	–	–	–	–	–
CCCCS/C(N)=N/N=C/c1ccccc1O	?	–	?	–	–
C=CCN1CC(=O)N2Cc3[nH]c4ccccc4c3C[C@H]2C1=O	–	–	–	–	–
CCN(CC)C(=O)C1CCCN(C(=O)c2cc(COc3cccc(OC)c3)on2)C1 (centres undefined)	–	–	–	–	–
CCn1c(SCC(=O)N2CCCc3ccccc32)nc2ccccc2c1=O	?	–	14.6µM	–	–
Cc1nccn1CCOc1ccc(Cl)cc1	–	–	–	–	–
C=CCN(C(=O)c1csnn1)C(C(=O)NCc1ccc(F)cc1)c1cccs1 (centres undefined)	–	–	?	–	–
CC(C)CCN(Cc1ccco1)S(=O)(=O)c1csc(C(N)=O)c1	18µM	–	23µM	–	–
